# Assay results as given in PubChem BioAssay (NCI).
# This is part of a sample that, as a whole, favours compounds with a hit. Of some 83,000 tested, about 20% had one in any assay.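 Method: cells in 96-well plates; compound added at one concentration; 48 h incubation; percent growth measured; values under 10 scored active.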 Unmarked numbers belong to inactive results. The source made the active and inactive calls.
# Test system: SF-539 CNS
# Assay: NCI-60 one-dose screen, 48 h (100 = growth as untreated, 0 = no growth, -100 = all killed)
# Conditions: 10 µM
row,Compound,growth
1,COc1cc2cc(C(=O)N3C[C@@H](CCl)c4c3cc(OC(=O)N3CCN(C)[C@@H]5CSSC[C@H]53)c3ccccc43)[nH]c2c(OC)c1OC,-96% (active)
2,CC1=C(CCC=O)C2=C(C)C3(CC3)[C@@](C)(O)C(=O)C2=C1,-100% (active)
3,COC(=O)C[C@](O)(CCC(C)C)C(=O)O[C@@H]1C(OC)=C[C@]23CCCN2CCc2cc4c(cc2[C@H]13)OCO4,-77.1% (active)
4,O=C(/C=C/c1ccc(Cl)cc1)c1nc2ccccc2n1Cc1ccc(F)cc1,-41.7% (active)
5,CC[C@]12C=CCN3CC[C@@]4(c5ccc(OC)cc5N(C)[C@H]4[C@@](O)(C(=O)OC)[C@@H]1OC(=O)CCC[P+](C1CCCCC1)(C1CCCCC1)C1CCCCC1)[C@@H]32,-86.5% (active)
6,CC1=C2C(=C[C@@](C)(COP(=O)(Oc3ccccc3)Oc3ccccc3)[C@@H]2O)C(=O)[C@@](C)(O)C12CC2,-99.1% (active)
7,CC(=O)Oc1ccccc1C(=O)NC([Se])=NC1CCCCC1,-84.7% (active)
8,CCOP(=O)(CC(F)(F)C(F)(F)F)OCC,-48.6% (active)
9,CC(C)C[C@H](NC(=O)CNC(=O)C[C@H]1O[C@@H]2OC3(C)CC[C@H]4[C@H](C)CC[C@@H]([C@H]1C)[C@@]24OO3)B(O)O,-93.3% (active)
10,C[C@H]1[C@@H](Oc2ccc(-c3cn(-c4ccnc5cc(Cl)ccc45)nn3)cc2)O[C@@H]2OC3(C)CC[C@H]4[C@H](C)CC[C@@H]1[C@@]24OO3,30.5%
11,C[C@H]1[C@H](OC(=O)CCC(=O)N(CCCc2cn(-c3ccc([N+](=O)[O-])cc3)nn2)CCNc2ccnc3cc(Cl)ccc23)O[C@@H]2OC3(C)CC[C@H]4[C@H](C)CC[C@@H]1[C@@]24OO3,38.1%
